Test results published in PubChem BioAssay (Tox21).
Several values for one entry are separate records, joined by “and”; a condition that tells them apart may be missing. Equal values may be shown once. Results filed as inconclusive are left out. A call without a number means that no potency is given here. A number with no mark means an inactive call. Activity calls are given as the source filed them. Calls come from the whole dose curve.

Test: p53 small molecule agonists, cell-based qHTS assay with human liver microsomes: qHTS cell viability counter screen (AID 1963579); note: nearly all actives have a fitted effect of over 45% in size
Conditions: p53RE-bla HCT-116 viability, ATP luminescence, 16 h, HLM; series mostly up to 66 µM
Excerpt: National Center for Advancing Translational Sciences [NCATS]
Division of Preclinical Innovation [DPI]
U.S. Environmental Protection Agency [EPA]
National Institutes of Environmental Health Sciences [NIEHS]
National Toxicology Program [NTP]
U.S. Food and Drug Administration [FDA]
p53, a tumor suppressor protein, is activated following cellular insult, including DNA damage and other cellular stresses. The activation of p53 regulates cell fate by inducing DNA repair, cell cycle arrest, apoptosis, or cellular senescence. The activation of p53, therefore, is a good indicator of DNA damage and other cellular stresses. […] The activation of the reporter gene under culture conditions can be detected by fluorescence intensity. This cell line was used to screen the Tox21 10K compound library in the condition of presence of human liver microsomes and to identify agonists that activate the p53 signaling pathway after in vitro metabolic activation (Ooka et al., Archive of Toxicology 96:1975-1987, 2022).
Tox21 Assay Protocol Summary:
The p53RE-bla cells were dispensed at 4,000cells/3ul/well in 1536-well black-clear bottom plates. After the assay plates were incubated at 37 C, 5% CO2 incubator for 5 hours, 23 nL of compounds dissolved in DMSO, positive controls or DMSO only was transferred to the assay plate. Following compound addition, 3 uL of human liver microsomes (XenoTech, Kansas City, KS) at final concentration of 0.5 mg/mL and 1uL of B-Nicotinamide adenine dinucleotide 2'-phosphate (NADPH) at final concentration of 0.5 mg/mL were transferred to the assay plate. The plates were incubated at 37 C for 16 hours. 1 uL of LiveBLAzer detection mixture was added to each well and the plates were incubated at room temperature in the dark for 2 h. Fluorescence intensity at 460 and 530 nm emission and 405 nm excitation were measured by an Envision plate reader. For cell viability readout that measures cytotoxicity, 4 ul/well of CellTiter-Glo reagent was added into the assay plates using a Flying Reagent Dispenser. After 30 min incubation at room temperature, the luminescence intensity in the plates was measured using a ViewLux plate reader.
Potency is the fitted concentration of half-maximal effect.

Row | Structure (SMILES) | Potency | activity change, negative = cytotoxicity
1 | CCC(C)(C)c1ccc(O)c(C(C)(C)CC)c1 | 45.3 µM (active) and 25.7 µM (active) | –
2 | O=C1CCCO1 | inactive | –
3 | ClCc1ccccn1 | inactive | –
4 | O=C(O)C(Cl)Cl | inactive | –
5 | C[C@]12CCC(=O)C=C1CC[C@@H]1[C@@H]2CC[C@]2(C)C(=O)CC[C@@H]12 | inactive | –
6 | Cl/C=C\CCl | inactive | –
7 | CC(=O)/C=C/c1ccccc1 | inactive | –
8 | CCOc1nc(F)cc2nc(S(=O)(=O)Nc3c(Cl)cccc3Cl)nn12 | inactive | –
9 | O=[N+]([O-])c1c(Cl)c(Cl)c(Cl)c(Cl)c1Cl | inactive | –
10 | CC(C)(C)OOC(=O)c1ccccc1 | inactive | –
11 | CC[n+]1c(-c2ccccc2)c2cc(N)ccc2c2ccc(N)cc21 | inactive | –
12 | CN(C)C(=S)SSC(=S)N(C)C | inactive | –
13 | CC(C)C(C)(N)C#N (stereo not given) | inactive | –
14 | O=C(O)COc1ccc(Cl)cc1Cl | inactive | –
15 | OCCCl | inactive | –
16 | Cl[C@H]1OCCO[C@@H]1Cl | inactive | –
17 | CCOC(=O)C(c1c(O)c2ccccc2oc1=O)c1c(O)c2ccccc2oc1=O | inactive | –
18 | COP(=O)(OC)OC=C(Cl)Cl | inactive | –
19 | O=[N+]([O-])c1cc(Cl)ccc1Cl | inactive | –
20 | CCOP(=O)(OCC)Oc1ccc([N+](=O)[O-])cc1 | inactive | –

Row | Structure (SMILES) | Potency | activity change, negative = cytotoxicity
21 | COc1ccc(CO)cc1 | inactive | –
22 | Brc1c(Br)c(Br)c(Br)c(Br)c1Br | – | -1.65% [at 5.99 µM]
23 | NC(=O)CF | inactive | –
24 | CC(C)N1C(=O)c2ccccc2NS1(=O)=O | inactive | –
25 | O=c1[nH]c(=O)[nH]c(=O)[nH]1 | inactive | –
26 | CCCCOCCOC(C)=O | inactive | –
27 | CC1CC(=O)O1 (stereo not given) | inactive | –
28 | BrC(Br)Br | inactive | –
29 | C=C(C)C(=O)OCC(CC)CCCC (stereo not given) | inactive | –
30 | O=C([O-])c1ccccn1.O=C([O-])c1ccccn1.O=C([O-])c1ccccn1.[Cr+3] | inactive | –
31 | O=C(O)C(F)(F)C(F)(F)C(F)(F)C(F)(F)C(F)(F)C(F)(F)C(F)(F)C(F)(F)F | inactive | –
32 | ClCCOCCCl | inactive | –
33 | N#CC(Cl)Cl | inactive | –
34 | CCCCCCC1CCOC1=O (stereo not given) | inactive | –
35 | C=CCBr | inactive | –
36 | O=NN1CCCC1 | inactive | –
37 | CCOP(=O)(OCC)OCC | inactive | –
38 | CS(=O)(=O)Cl | inactive | –
39 | CC(C)(O)C#N | inactive | –
40 | CC(C)=C[C@@H]1[C@@H](C(=O)OCc2coc(Cc3ccccc3)c2)C1(C)C | inactive | –
